Active and inactive are the calls of the source.
Columns and labels:
[1] = A549 cell viability effects, profiling panel, calcein-AM fluorescence, 48 h, basal (AID 1162); details: higher = more signal
[2] = adipocyte viability effects, profiling panel, cell-based, 3T3-L1 adipocytes, calcein-AM fluorescence, 48 h, basal (AID 1163); details: 3T3-L1 adipocytes viability, higher = more signal
[3] = HepG2 cell viability effects, profiling panel, calcein-AM fluorescence, 48 h, basal (AID 1164); details: higher = more signal
[4] = MM1S cell viability effects, profiling panel, calcein-AM fluorescence, 48 h, basal (AID 1165); details: higher = more signal;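 note: viability of MM1S multiple myeloma cells under basal unstimulated conditions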
[5] = basal RPMI8226 viability, no added stimulus, profiling panel, cell-based, calcein-AM fluorescence, 48 h, PK04 Diversity Set (AID 1166); details: RPMI8226 myeloma viability, higher = more signal;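 note: cells grown under basal conditions without added stimulus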
[6] = basal HepG2 mitochondrial membrane potential changes, profiling panel, cell-based, JC-1 fluorescence, 24 h, 100 nL compound (AID 1167); details: higher = more signal
[7] = basal 3T3-L1 adipocyte mitochondrial potential changes, profiling panel, cell-based, JC-1 fluorescence, 3T3-L1 adipocytes, 24 h, 100 nL compound (AID 1168); details: JC-1 mitochondrial fluorescence, higher = more signal, called active from +8 up or from −8 down
[8] = basal RPMI8226 mitochondrial membrane potential changes, profiling panel, cell-based, JC-1 fluorescence, 24 h, 100 nL compound (AID 1169); details: RPMI8226 myeloma, JC-1 mitochondrial potential fluorescence, higher = more signal
[9] = basal MM1S mitochondrial membrane potential changes, profiling panel, cell-based, JC-1 fluorescence, 24 h, 100 nL compound (AID 1170); details: higher = more signal
[10] = A549 lung cancer cell viability effects, profiling panel, resazurin fluorescence, 24 h, PK04 Diversity Set (AID 1171); details: higher = more signal, called active from +8 up or from −8 down
Note: test concentration not given here.

| Compound | z-score [1] | z-score [2] | z-score [3] | z-score [4] | z-score [5] | z-score [6] | z-score [7] | z-score [8] | z-score [9] | z-score [10] |
| --- | --- | --- | --- | --- | --- | --- | --- | --- | --- | --- |
| CC(C)C(CO)N1C(=O)[C@@H]2C3C(=O)OCCC/C=C\[C@H]3OC23C=CCN(C(C)(C)C)C(=O)[C@@H]13 (stereo not given in full) | -0.444 | -0.496 | -0.972 | 0.724 | 0.851 | -0.3 | 0.306 (inactive) | 0.0508 | -0.351 | -0.265 (inactive) |
| COc1cc2c(cc1OC)CN(C(=O)[C@@H]1[C@H]3C(=O)O[C@H](c4ccccc4)[C@H](c4ccccc4)N3[C@H](c3ccc(OCCO)cc3)[C@@]13C(=O)Nc1ccc(C#CC4(O)CCCCCC4)cc13)CC2 | 2.93 | 1.72 | 0.988 | -0.0788 | 0.792 | -0.555 | 0.601 (inactive) | -0.831 | -1.3 | 0.36 (inactive) |
| CC(C)(C)OC(=O)CC[C@]1(C(=O)NCC(O)CO)N=C(c2ccc(OCCCO)cc2)O[C@H]1c1ccccc1 (stereo not given in full) | 0.156 | 0.833 | 0.135 | 0.709 | 0.0887 | 0.52 | -0.24 (inactive) | -0.963 | 0.437 | 0.489 (inactive) |
| CC1=C([C@H](O)CCc2ccccc2)[C@H](CO)[C@@H]2C(=O)N(C)C(=O)[C@@H]2C1 | 1.18 | -0.371 | -0.473 | 0.236 | -0.245 | -0.622 | 0.459 (inactive) | -0.0985 | -0.279 | -0.39 (inactive) |
| COc1ccc(NC(=O)O[C@H]2[C@H](OC(=O)Nc3ccccc3)[C@@H](OC(=O)Nc3ccccc3)[C@@H](OC)O[C@@H]2CO)cc1 | -1.42 | 0.635 | -1.17 | -1.18 | -2.26 | -0.107 | -0.261 (inactive) | -0.765 | -1.06 | -2.97 (inactive) |
| CCCCCCCCCCC(O)C1C=CC2C(=O)N(C)C(=O)C2N1NC(=O)OC(C)(C)C (stereo not given) | -3.85 | 0.0766 | -5.09 | -3.91 | -4.14 | -3.31 | -0.464 (inactive) | -0.946 | -2.37 | -3.67 (inactive) |
| C=C[C@@H](COC(C)=O)N(C(=O)OC(C)(C)C)S(=O)(=O)c1ccc(Br)cc1 | 1.82 | 0.104 | 0.469 | 0.867 | 0.643 | 0.515 | 0.122 (inactive) | -0.212 | -0.624 | -0.586 (inactive) |
| Cc1ccc(S[C@]2(C(=O)NCC(F)(F)F)CC(=O)N(Cc3ccccc3)[C@@H]2c2ccc(CO)cc2I)cc1 | 0.208 | -0.649 | -0.425 | -1.84 | -2.08 | -1.75 | -0.68 (inactive) | -0.797 | -1.59 | 0.589 (inactive) |
| COc1ccc([Si](C)(C)[C@H]2[C@H](CC(=O)N(CCO)Cc3ccccc3)O[C@@]3(C(=O)N(Cc4cccc(N5CCOC5=O)c4)c4ccccc43)[C@@H]2C)cc1 | -1.49 | 0.836 | -2.16 | -1.79 | -4.29 | 0.917 | -0.606 (inactive) | -1.16 | -1.56 | -3.44 (inactive) |
| COC(=O)[C@@]1(Cc2ccc(OC)cc2)[C@H]2c3cc(C(=O)N(C)C)n(C[C@H](O)CO)c3C[C@H]2CN1C(=O)c1ccccc1 | -0.93 | -0.503 | -0.285 | -1.99 | -1.79 | 0.906 | -0.871 (inactive) | -0.847 | -1.03 | -0.816 (inactive) |
| O=C1NC(=O)C2C1C=CC(C(O)CCc1ccccc1)N2Nc1ccc(Cl)cc1Cl (stereo not given) | -0.308 | -0.217 | -0.588 | -2.19 | -1.19 | -2.19 | -1.75 (inactive) | -0.236 | -0.0222 | -0.768 (inactive) |
| CCOC(=O)C[C@H]1[C@H](OC(=O)c2cc3ccccc3oc2=O)[C@@H](NC(=O)Cc2ccc(OC)cc2)c2cc(OCCCO)ccc2N1C(=O)c1ccc2ccccc2n1 | 0.167 | 0.66 | 0.493 | -0.171 | 0.865 | -0.917 | -0.0891 (inactive) | -0.265 | 0.429 | -0.341 (inactive) |
| CO[C@H]1O[C@H](CO)[C@@H](OC(=O)Nc2ccccc2-c2ccccc2)[C@H](OC(=O)Nc2ccc3c(c2)OCO3)[C@H]1OC(=O)Nc1ccc2c(c1)OCO2 | 0.673 | -0.31 | -0.521 | -1.02 | -2.75 | 0.844 | 1.48 (inactive) | -1.01 | 0.823 | 0.262 (inactive) |
| C=CC[C@@]1(C(=O)N2CCOCC2)N=C(c2ccc(OCCCO)cc2)O[C@@H]1c1ccccc1CN=[N+]=[N-] | 1.42 | 0.563 | 1.09 | -0.909 | -0.697 | 1.97 | -0.212 (inactive) | -0.838 | -0.845 | 0.278 (inactive) |
| CCOC(=O)c1ccc(NC(=O)O[C@H]2[C@H](OC(=O)Nc3ccc4c(c3)OCO4)[C@H](OC(=O)Nc3ccc4c(c3)OCO4)[C@@H](OC)O[C@@H]2CO)cc1 | -0.83 | 0.529 | -1.02 | -0.982 | -1.21 | -0.691 | -0.289 (inactive) | -0.576 | -1.09 | -0.824 (inactive) |
| C=CCN1Cc2ccccc2[C@H]2OC(c3ccc(OCCCO)cc3)=N[C@@]2(CC=C)C1=O | -0.391 | 0.659 | -0.121 | -1.7 | -2.4 | 2.11 | 0.661 (inactive) | -0.807 | -1.01 | -1.18 (inactive) |
| C=C(/C(=C/C[C@@H](OC(C)=O)c1cccc(OCCO)c1)c1cc(C(=O)OC)ccc1OC)C(C)C | -0.0413 | 0.0983 | -0.159 | -0.881 | -0.264 | 1.86 | -0.789 (inactive) | 0.373 | -0.682 | 2.17 (inactive) |
| CC(C)C[C@@H]1NC(=O)[C@@H]2C[C@H](C(=O)NCCCCCN)[C@H](c3ccc(O)cc3)N2C1=O | 0.0318 | 0.484 | -0.354 | -0.0387 | 0.286 | -0.502 | -0.259 (inactive) | 0.7 | 0.698 | -0.676 (inactive) |
| COCCOC(=O)N1C(=O)[C@@]2(c3cc(C#CC4=CCCCC4)ccc31)[C@H](c1ccccc1OCCO)N1[C@H](c3ccccc3)[C@H](c3ccccc3)OC(=O)[C@H]1[C@@H]2C(=O)Nc1nc2ccccc2s1 | -0.0438 | 0.764 | 0.416 | -2.34 | -3.43 | -2.68 | 0.745 (inactive) | -0.759 | -1.08 | -0.0954 (inactive) |
| Cc1cc(C)cc(N2C(=O)CSC2c2cccc([N+](=O)[O-])c2)c1 (stereo not given) | 0.377 | -0.28 | 0.0887 | 1.22 | 0.699 | 1.43 | 0.786 (inactive) | -0.445 | -0.541 | -0.661 (inactive) |
| CCCC[C@@H]1C[C@H]1[C@@H](NC(=O)Cc1ccccc1)c1ccc(-c2ccccc2)cc1 | -0.902 | -0.12 | -0.323 | -0.378 | -1.48 | -0.929 | -0.118 (inactive) | 0.043 | -1.71 | 0.261 (inactive) |
| O=C(CS)NCCCCCCNC(=O)[C@H]1C[C@H]2C(=O)N[C@@H](Cc3ccccc3)C(=O)N2[C@H]1c1ccc(O)cc1 | 0.215 | 0.0724 | -0.521 | -1.51 | 0.388 | -1.57 | -1.09 (inactive) | -0.254 | 0.046 | 1.26 (inactive) |
